# From PubChem
# A selection: hits, their analogues and other compounds. The true share with any hit is near 1.6%.
# 12-LOX inh: ALOX12 (human) lipoxygenase inhibition | purified 12hLO, xylenol orange hydroperoxide absorbance | 1.1% of 580,000 active | P18054 | Potency, µM (titrated, usually from 108 µM), hits mostly inhibitors | AID 1671190
# Target sequence (P18054 whole entry, looked up): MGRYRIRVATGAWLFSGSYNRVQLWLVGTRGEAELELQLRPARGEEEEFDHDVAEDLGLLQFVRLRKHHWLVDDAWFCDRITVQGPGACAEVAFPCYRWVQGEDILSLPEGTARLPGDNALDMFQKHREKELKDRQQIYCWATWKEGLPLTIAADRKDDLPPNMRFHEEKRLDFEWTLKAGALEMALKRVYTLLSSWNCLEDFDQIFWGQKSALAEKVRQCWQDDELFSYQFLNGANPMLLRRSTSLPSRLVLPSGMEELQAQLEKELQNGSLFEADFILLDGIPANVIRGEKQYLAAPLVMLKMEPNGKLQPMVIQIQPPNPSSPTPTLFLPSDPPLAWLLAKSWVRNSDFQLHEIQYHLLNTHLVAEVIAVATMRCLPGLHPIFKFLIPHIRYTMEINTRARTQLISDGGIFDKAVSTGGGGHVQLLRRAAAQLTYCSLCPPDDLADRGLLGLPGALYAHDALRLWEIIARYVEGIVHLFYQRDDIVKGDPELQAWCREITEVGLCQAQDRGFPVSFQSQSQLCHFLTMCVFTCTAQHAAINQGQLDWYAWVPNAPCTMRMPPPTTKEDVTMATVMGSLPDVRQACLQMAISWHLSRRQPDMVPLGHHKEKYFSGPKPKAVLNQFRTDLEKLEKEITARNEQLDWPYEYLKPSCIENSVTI
#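 Hydroperoxide product was detected by ferrous iron/xylenol orange as the 573 to 405 nm absorbance ratio. Arachidonic acid at 40 uM (final) was turned over for 30 min at room temperature by 150 nM human 12hLO, pH 7.0 Hepes buffer, after 15 min compound preincubation.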
# gsp antag: antagonizes gsp, the McCune-Albright syndrome mutation. Potency, µM (highest dose often 76.9 µM), most hits filed as inhibitors. gsp-mutant cells, cAMP HTRF, 30 min. 0.4% of 340,000 active; calls by dose curve; cell line not stated here;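 further: intracellular cAMP measured with PDE inhibitor Ro 20-1724 present during compound exposure; nearly all actives have a fitted effect of over 65% in size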
#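 Cells in G418 medium, seeded 16-24 h, 37C; buffer exchange to DPBS + 1 mM CaCl2, 0.5 mM MgCl2, 0.05% BSA; cpds in DMSO + […] (300 uM stock), 30 min 37C; HTRF cAMP detection.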
# gsp ag: agonists of gsp mutant (McCune-Albright syndrome); gsp mutant cells, cAMP HTRF, 30 min; Potency, µM (titrated, usually from 76.9 µM), hits mostly activators; 0.13% of 340,000 active; AID 624287; active means well fitted activation curve with a large enough effect; inconclusive means small, poorly fitted or top-dose-only effect, or another doubt; inactive means no such curve, though single readings can be large or run the other way; cell line not stated here;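 further: phosphodiesterase inhibitor Ro 20-1724 added with compounds to block cAMP breakdown; nearly all actives have a fitted effect of over 60% in size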
#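 Cells in DMEM/10% FBS with G418 were pretreated with compounds in DMSO plus […] (300 uM stock) for 30 min at 37C. cAMP was measured by HTRF (cAMP-d2 plus anti-cAMP antibody-K) after 30 min at room temperature.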
# Mito fusion act: mitochondrial division inhibition or fusion activation | S. cerevisiae fusion-defective mutant growth rescue, CellTiterGlo 48 h | Potency, µM (titrated, usually from 46.1 µM), most hits filed as activators | 0.23% of 320,000 active; further: nearly all actives have a fitted effect of over 45% in size
#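 Temperature-sensitive fusion-defective S. cerevisiae (e.g. fzo1-1, mgm1-5) were grown with compound in YPEG medium (3% ethanol, 3% glycerol) for 48 hours at 37C. Growth rescue was measured as viability by CellTiterGlo luminescence after 10 minutes at ambient.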
# FUS suppressor: suppressors of FUS proteinopathy in yeast. S. cerevisiae FUS-expressing, growth rescue, OD600, 24 h. Potency, µM (series often up to 76.6 µM), hits mostly activators. 0.24% of 390,000 active; further: nearly all actives have a fitted effect of over 55% in size
#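 Absorbance at 600 nm, taken 24hr after compound addition, measured rescue of FUS-yeast growth at 30C. Induction used 2% galactose with seeding at OD 0.005. Controls: CP55940 from 92uM final, DMSO only.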
# A number is an active result; . = inactive; ? = inconclusive; / = no result given; ! = not confirmed by another sample; [ ] = another dose, or the depositor's remark. Unless noted, the call rests on the fitted dose curve; in most records, active means well fitted curve in the direction sought with a large enough effect; inconclusive means small, poorly fitted or top-dose-only effect, or another doubt; inactive means no such curve, though single readings can be large; an effect the other way counts as inactive or inconclusive.
SMILES,12-LOX inh,gsp antag,gsp ag,Mito fusion act,FUS suppressor
Cc1cccc(C)c1NC(=O)CSc1nnc(COc2ccccc2)n1Cc1ccco1,.,/,/,/,/
S=c1[nH]nc(-c2ccccc2Cl)n1Cc1ccccc1,?,.,.[15.4 µM],.,.
O=C(O)c1cccc2c1C(=O)c1ccccc1-2,.,.,.[15.4 µM],.,.
Cc1ccc(C(=O)Nc2nc(=O)n(C)s2)cc1,.,22µM,.,.,.
Cc1cc(C)c(NC(=S)NCCCSC2CCCCC2)c(C)c1,25µM,.,.[15.4 µM],.,.
O=C1ON=C(c2ccc(Cl)cc2)/C1=C/c1ccc(O)cc1,32µM,?,.[15.4 µM],.,.
S=C(Nc1ccccc1Oc1ccccc1)Nc1cccc(Cl)c1Cl,35.5µM,.,.,?,/
CC1CCc2sc(C(=O)NC3CCCCC3)cc2C1 (configuration not stated),.,.,.,.,.
CC(=S)/C=C1\Sc2ccccc2N1C,10µM,.,.,.,.
CC(C)NC(=O)c1nc(-c2ccc(Cl)nc2)c2ccccn12,.[6.33 µM],/,/,/,/
COc1ccc([N+](=O)[O-])cc1NS(=O)(=O)c1ccc(C)cc1,.,.,.,.,.
CCC1c2ccsc2CCN1C(=O)CCNC(=O)c1ccc(F)cc1F (configuration not stated),.,/,/,/,/
O=C1C=CC(=O)c2c(O)c(N3CCN(CCOCCO)CC3)c(Br)c(O)c21,?,25µM,?,/,/
COc1ccc(-n2c(C)cc(C(=O)COC(=O)c3ccc(O)cc3O)c2C)cc1,.,31.6µM,.,.,.
Cc1nsc(N)c1C(=O)OCc1csc(-c2ccccc2)n1,25.1µM,/,/,/,/
O=C1c2cc(N3CCOCC3)nc(-c3ccc(F)cc3)c2CN1CC1CC1,31.6µM,/,/,/,/
Cc1ccc(-c2cc(-c3ccccc3Cl)c(C#N)c(N)n2)o1,7.08µM,.,.,?,.
CCCC(=O)Oc1c(Sc2ccc(Cl)cc2)c(C)nn1-c1ccccc1,44.7µM,/,/,/,.
O=c1c2cn[nH]c2[nH]c(=S)n1-c1ccccc1,6.3µM,?,.,.,.
CC(=O)c1ccc(NC(=S)NCCc2ccc(Cl)cc2)cc1,50.1µM,/,/,/,/
O=C(CN1CCN(C(=O)CCc2ncc(-c3ccc(Cl)cc3)o2)CC1)Nc1cccc(F)c1,.,/,/,/,/
COc1ccc2nc(N3C(=O)C(O)=C(C(=O)c4ccco4)C3c3ccc(OC)c(OC)c3)sc2c1 (configuration not stated),39.8µM,/,.,/,?
COc1cncc(Nc2ncc(-c3ccccc3OC)c3c2OCC3)c1,.,/,/,/,/
O=C(COc1c(Cl)cccc1Cl)Nc1cccc2cccnc12,.,/,/,/,/
N#Cc1cc2c(=O)n3ccccc3nc2n(CCN2CCOCC2)c1=O,/,/,/,.,/
SMILES,12-LOX inh,gsp antag,gsp ag,Mito fusion act,FUS suppressor
C[C@]12CC[C@@H]3c4cc(O)c(O)cc4CC[C@H]3[C@@H]1CC[C@@H]2O,7.94µM,.,/,.,.
O=C(c1cccc(S(=O)(=O)N2CCN(c3ccc(F)cc3)CC2)c1)N1CCCCCCC1,.,.,?,15.8µM,.
C/C(=N\NC(=S)NCc1ccccc1)c1cccs1,39.8µM,/,.[15.4 µM],.,.
COCCSc1ccccc1C(=O)Nc1ccc(Cl)cn1,.,.,.,.,.
CCOC(=O)NC(CNC(=O)c1cccc(C)c1C)CC(C)C (configuration not stated),.,/,/,/,/
Cc1nc2ccc(NS(=O)(=O)c3c(C)c(C)cc(C)c3C)cc2s1,?,?,.,.,.
CCN(CC)S(=O)(=O)c1ccc(NC(=O)c2noc3c2COc2ccc(C)cc2-3)cc1,.,/,/,/,/
O=C(Cn1cnc2ccccc2c1=O)N(Cc1cccs1)c1ccc2c(c1)OCCO2,.,/,/,/,/
